Source: PMC5540273 (PLoS ONE, 2017)

Columns and labels:
Conditions in all cases: concentration: 1 μM, replicates: in singlicate; n = 1
[1] = tested on: FGFR1
[2] = tested on: FGFR2
[3] = tested on: FGFR3
[4] = tested on: FGFR4
[5] = tested on: FGR
[6] = tested on: FLT1
[7] = tested on: FLT3-autoinhibited
[8] = tested on: FLT3
[9] = tested on: FLT4
[10] = tested on: FRK
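Further: KINOMEscan kinase panel screen.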

Structure (SMILES)	%Inh [1]	%Inh [2]	%Inh [3]	%Inh [4]	%Inh [5]	%Inh [6]	%Inh [7]	%Inh [8]	%Inh [9]	%Inh [10]
Nc1ncnc2scc(-c3ccc(NC(=O)Cc4cc(F)ccc4F)cc3)c12.O=C(O)C(F)(F)F [SB-731254-M]	28%	100%	0%	9%	23%	90.7%	89%	94.1%	61%	0%
CS(=O)(=O)c1cccc(CNc2nc(Nc3ccc4c(c3)CCC(=O)N4)ncc2C(F)(F)F)c1	63%	65%	36%	32%	0%	77%	54%	99%	89%	0%
COC(=O)Nc1nc2ccc(Oc3ccc(NC(=O)Nc4cc(C(F)(F)F)ccc4F)cc3)cc2[nH]1.Cl [GW654607]	26%	63%	11%	17%	12%	99.6%	27%	99%	99.9%	94.7%
NCCC(NC(=O)c1cc(Br)c(-c2ccnc3[nH]ccc23)s1)c1ccccc1.O=C(O)C(F)(F)F.O=C(O)C(F)(F)F (stereo not drawn) [GSK1307810]	73%	74%	45%	36%	13%	73%	25%	88%	39%	22%
CNc1nccc(-c2ccc3c(N)n[nH]c3c2)n1 [GSK2206003]	41%	5%	11%	2%	29%	49%	14%	50%	5%	6%
CCn1c(-c2nonc2N)nc2c(-c3ccccc3)ncc(OCCCN)c21.O=C(O)C(F)(F)F.O=C(O)C(F)(F)F [GSK260205]	30%	0%	0%	0%	38%	37%	0%	12%	43%	5%
CCn1cnc2c(NCc3ccccc3)ncnc21 [SKF-96418]	0%	0%	0%	0%	0%	0%	0%	0%	0%	0%
O=C(Nc1n[nH]c2nc(-c3ccccc3O)ccc12)C1CC1 [SB-711880]	31%	0%	0%	3%	0%	3%	0%	28%	0%	0%
CN(c1ccc(F)c(NC(=O)c2cccc(OC(C)(C)C#N)c2Cl)c1)c1ccc2nc(NC(=O)C3CC3)sc2n1	48%	72%	8%	26%	84%	95.8%	0%	96.7%	99.8%	71%
